Source: PubChem (several laboratories)
Compounds with a hit are over-represented: about 1.8% of the library has one in this group of screens.
DSG3 Ab inh: inhibitors of pemphigus antibody binding to human desmoglein-3; binding (percent of control), % at 10 µM; DSG3-coupled beads, scFv-anti-DSG3-GFP binding, flow cytometry; hits give low values; 0.48% of 310,000 active;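 active = binding more than 3 SD below its plate's average and above zero; inconclusive = below that plate limit but binding exactly zero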;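 also: hits lower antibody fragment binding to DSG3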
PKD1 kinase inh: blocks activity of human protein kinase D1. inhibition, % (no concentration beside the values). 0.056% of 200,000 active. Q15139. PKD1 kinase fluorescence polarization assay
HDAC3 inhib: inhibitors of human histone deacetylase 3; O15379; recombinant HDAC3, fluorogenic peptide/trypsin coupled, fluorescence; inhibition, % at 8.3 µM; 0.15% of 320,000 active; AID 2718; in the data active = inhibition above about 26%, passing the limit was not always enough; inconclusive = no clear call, values can overlap the other calls
VLA-4 inh: inhibition in a human VLA-4 binding assay. 0.2% of 330,000 active. P13612. VLA-4 expressing cells, ligand binding flow cytometry. inhibition, % (about 7 µM as worked out from the volumes in the protocol)
GRK2 aptamer HTS: inhibitors of human GRK2 displacing RNA aptamer; P25098; bead flow cytometry, FAM-aptamer displacement from GRK2; inhibition of aptamer binding, % at 10 µM; 0.59% of 330,000 active; AID 488847;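 active = inhibition of aptamer binding above 40%, roughly 3 SD of noise, on plates passing a quality check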;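 also: median bead fluorescence of bound FAM aptamer so fluorescent compounds give negative values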
LANA-H2A inh: blocks KSHV LANA binding to histone H2A/H2B. cell-free LANA-H2A/H2B peptide, fluorescence polarization. 0.6% of 320,000 active. inhibition, % (test concentration not listed). Q9QR71; in the data active = inhibition mostly above about 10%, no sharp cut-off; inactive = mostly below about 6.7%
GRK2 inh confirm: human GRK2 inhibition confirmation, cherry pick 1; shares compounds with GRK2 aptamer HTS; bead-bound GRK2, FAM-aptamer displacement, flow cytometry; aptamer displacement, % at 10 µM; 4% of 2,000 active; AID 504451;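 active = aptamer displacement above 40%, near three times the noise of non-fluorescent compounds, on plates passing quality checks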;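 also: negative values mostly reflect intrinsic compound fluorescence rather than true enhancement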
FAM quench CP1: aptamer fluorescence quenching in GRK2 counter-screen; shares compounds with GRK2 aptamer HTS; 2,000 tested, under 10 active; AID 504580; Carboxyfluorescein RNA aptamer on beads, flow cytometry quenching; hits give low values; fluorescence response (% of DMSO), % at 10 µM;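 active = compounds that quench the bead-bound fluorescent RNA probe, cutting fluorescence to under half of the solvent control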;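 also: counterscreen run without GRK2 so only probe quenching by compound is measured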
GRK2 confirm 2: human GRK2 inhibition confirmation, cherry pick 2; inhibition of aptamer binding, % at 10 µM; 360 tested, under 10 active; AID 504782; shares compounds with GRK2 aptamer HTS; bead-bound GRK2, FAM-aptamer displacement, flow cytometry;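 active = inhibition of aptamer binding above 40%, about triple the noise seen with nonglowing compounds, on plates passing quality control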;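 also: negative values mostly come from compounds that fluoresce themselves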
FAM quench SP: counter-screen for GRK2 binding hits: quenchers of fluorescent RNA aptamer. fluorescence response vs DMSO, % at 10 µM. AID 588494. shares compounds with GRK2 aptamer HTS. 360 tested, under 10 active. carboxyfluorescein RNA aptamer beads, flow cytometry quenching; hits give low values;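 active = response vs DMSO under 50%, meaning signal dropped by over half, treated as fluorescence quencher; inconclusive = no clear call, values can overlap the other calls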;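 also: labelled aptamer on streptavidin beads without GRK2 as a quench counter-screen; 100% = bead fluorescence of DMSO wells and lower means quenching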
* marks the source's active call; other numbers are inactive results; ? = inconclusive; / = not tested or not shown. Rule as the data show it, unless noted: active = inhibition above about 50%; inactive = the rest.

SMILES	DSG3 Ab inh	PKD1 kinase inh	HDAC3 inhib	VLA-4 inh	GRK2 aptamer HTS	LANA-H2A inh	GRK2 inh confirm	FAM quench CP1	others
CCOc1ncccc1C(=O)OCC(=O)Nc1cc(C(C)(C)C)ccc1OC	/	/	0.5	26.0	6.0	-0.2	/	/
COCCn1c(=S)[nH]c2cc(C(=O)N3CCN(Cc4ccc5c(c4)OCO5)CC3)ccc2c1=O	103.4	-7.5	-8.8	-7.2	45.0*	4.0	2.2	100.6
O=C(NCc1ccco1)c1cccc(NC(=O)c2ccco2)c1	100.3	1.9	3.6	-0.9	0.0	4.6	-3.0	100.7
CCn1cc(C(=O)O)c(=O)c2cc(F)c(N3CCN(C)CC3)cc21	99.5	1.4	-8.1	-37.1	0.0	2.5	/	/
Cc1cc(C)c(OCCCCN2CCNCC2)c(C)c1	93.4	/	-1.4	5.2	0.0	2.4	/	/
O=C(C[n+]1cccc(C(=O)N/N=C/c2ccc(Br)cc2)c1)c1ccccc1	/	/	7.7	-18.9	89.0*	1.3	-4.3	101.9
Cc1ccccc1Nc1nc(N)nc(CSc2n[nH]c(N)n2)n1	96.3	/	2.4	2.7	2.0	6.5	/	/
CC(C(=O)OCC(=O)c1c(N)n(C)c(=O)n(C)c1=O)N1C(=O)c2ccccc2C1=O (stereo unspecified)	108.0	8.7	5.5	2.0	1.0	-3.7	/	/
O=C(COc1coc(CN2CCCc3ccccc32)cc1=O)Nc1ccc([N+](=O)[O-])cc1	447.2	/	/	-10.4	62.0*	/	-5.1	99.9
Cc1cc(C(=O)N2CCc3ccccc3C2)on1	93.4	/	-6.8	14.8	0.0	2.3	/	/
CC(=O)N(C(C)=O)c1ccc2nc(C)[nH]c(=O)c2c1	98.2	-8.4	-3.5	7.8	0.0	2.0	/	/
CCOc1ccc(NS(=O)(=O)c2ccc(N)cc2)cc1	/	-7.5	-7.8	11.8	0.0	1.3	/	/
CC(=O)NN1CCc2cc3ccc(C)cc3nc21	94.4	/	-11.2	-22.7	90.0*	-2.0	-9.6	95.7
O=C(O)CCNc1ccc(NCCC(=O)O)c2c1C(=O)c1ccccc1C2=O	78.4	/	2.1	-17.3	42.0*	0.1	31.3	90.2
Cc1ccc(-n2ncc3c(NCc4cccnc4)ncnc32)cc1C	/	/	-3.6	2.1	47.0*	-1.7	-2.2	103.8
Cn1c(SCc2nnc(-c3ccccc3Br)o2)nc2sc3c(c2c1=O)CCC3	99.8	0.5	2.6	3.0	0.0	-5.1	/	/	GRK2 confirm 2=23.5;FAM quench SP=100.0
COc1ccccc1NC(=O)Cn1c(=O)oc2ccccc21	105.4	-4.1	2.4	-2.9	6.0	9.6	/	/
CCOC(=O)/C(C#N)=c1/s/c(=C2\C=Cc3ccccc3N2CC)c(=O)n1CC	111.5	-2.3	-5.1	-2.7	65.0*	-0.2	-20.4	100.7
CC(=O)c1cc2c(cc1NC(=O)C1CN(C(C)=O)c3ccccc3O1)OCO2 (stereo unspecified)	101.4	/	1.2	0.0	26.0	2.8	-0.3	103.9
CCOC(=O)c1ccccc1NC(=O)COC(=O)c1c(CC)noc1C	100.1	/	-3.3	8.1	3.0	0.6	/	/
COc1ccc2nc(NC(=O)CSCc3c(C)noc3C)sc2c1	96.8	/	6.7	-2.9	2.0	1.7	/	/
CCOc1ccc(OCCC(=O)OCC(=O)Nc2cc(OCC)c(N3CCOCC3)cc2OCC)cc1	107.5	/	2.0	19.5	0.0	-8.5	/	/
O=C(NCC1OCCc2ccccc21)c1ccc(NC(=O)c2ccccc2Cl)cc1 (stereo unspecified)	124.0	-5.2	/	22.0	47.0*	/	/	/	GRK2 confirm 2=-3.5;FAM quench SP=101.0
O=C(Nc1ccc(F)cc1F)c1ccc(S(=O)(=O)NCc2ccco2)cc1	108.1	/	6.8	-10.9	2.0	-3.1	/	/
N#CCC(=O)N/N=C/c1cc(Br)ccc1OCc1cccc2ccccc12	101.2	/	6.6	-4.6	2.0	-0.8	/	/
SMILES	DSG3 Ab inh	PKD1 kinase inh	HDAC3 inhib	VLA-4 inh	GRK2 aptamer HTS	LANA-H2A inh	GRK2 inh confirm	FAM quench CP1	others
CCOC(=O)CCCn1ccc2cc(S(=O)(=O)N3CCCC3)ccc21	97.4	/	?	11.2	2.0	2.0	/	/
O=C(CCc1n[nH]c(=O)[nH]c1=O)N1CCCCC1	98.3	-1.5	0.9	-0.9	30.0	0.3	0.8	99.9
c1ccc(COc2ccc(OCCN3CCCCC3)cc2)cc1	123.9	-7.9	-6.0	4.0	0.0	0.7	/	/
Cc1cc(-c2n[nH]c(=S)n2/N=C/c2ccc(C)o2)n[nH]1	/	/	7.3	3.7	1.0	0.1	/	/
Cc1c(C(=O)OC2CCC(C)CC2)[nH]c2c1C(=O)CCC2 (stereo unspecified)	104.3	-10.6	2.9	1.6	1.0	2.0	/	/
Cc1ccc(NC(=O)c2cc(S(=O)(=O)N(C)C)ccc2N2CCCC2)cc1S(=O)(=O)N(C)C	91.7	/	6.8	2.1	4.0	-3.5	/	/
Fc1ccc(CSc2ccc(-c3ccc4c(c3)OCO4)nn2)cc1	/	-1.7	6.3	15.3	49.0*	1.4	/	/	GRK2 confirm 2=12.9;FAM quench SP=99.0
COc1cc(OC)cc(C(=O)N2CCN(Cc3ccc4c(c3)OCO4)CC2)c1	125.5	/	-4.8	1.8	0.0	-3.4	/	/
O=C(O)CSc1nc2sc3c(c2c(=O)n1-c1ccccc1)CCC3	95.4	/	4.6	-1.2	3.0	4.8	/	/	GRK2 confirm 2=-22.3;FAM quench SP=104.0
N#Cc1cccc(S(=O)(=O)N2CCN(c3ccnc4cc(Cl)ccc34)CC2)c1	115.3	/	-0.1	-8.9	0.0	7.9	/	/
Cc1cccc(C)c1OCCCCN1CCNCC1	96.6	/	-3.0	6.4	42.0*	1.3	-5.0	99.4
COc1cccc(CN2CC(C(=O)NCCOc3cccnc3)CCC2=O)c1 (stereo unspecified)	99.3	/	/	-4.0	3.0	/	/	/
CCCOc1ccc(N2CC(C(=O)Nc3ccccc3C(=O)NC)CC2=O)cc1 (stereo unspecified)	113.6	-5.3	-4.3	-7.5	47.0*	5.0	-0.3	98.0
O=C(COc1cccnc1[N+](=O)[O-])NC1CCS(=O)(=O)C1 (stereo unspecified)	/	-7.2	-2.5	-4.2	70.0*	-2.7	/	/	GRK2 confirm 2=-43.5;FAM quench SP=101.0
O=C(O)c1cccc2cc(-c3ccccc3)oc(=O)c12	96.4	/	-24.0	-2.8	0.0	0.3	-3.3	93.9
O=C(COC(=O)CSc1ccc([N+](=O)[O-])cc1)NC1CCCCCCC1	108.2	/	6.3	1.4	3.0	2.7	/	/
O=C(c1ccco1)c1cn(CC(=O)N2CCCCCC2)c2ccccc12	78.2	1.5	2.7	17.8	0.0	-3.1	/	/
COC(=O)CNc1n[nH]c(=S)[nH]c1=O	112.7	5.8	-3.7	21.9	85.0*	2.2	-9.2	99.2
